Experimental data from PubChem BioAssay AID2551 (National Center for Advancing Translational Sciences (NCATS), 2010).
The campaign covered roughly 310,000 compounds. About 17,000 (5.5%) were called active. Another 11% or so got no clear call; they are omitted. The call rests on the fitted dose curve; in most records, active means well fitted inhibition curve with a large enough effect; inconclusive means small, poorly fitted or top-dose-only effect, or effect the other way; inactive means no such curve, though single readings can be large or run the other way. The sample as a whole holds a higher share of actives than the screen did.

What follows are molecules tested against Nuclear receptor ROR-gamma (Mus musculus) (UniProt P51450) (assay: qHTS for inhibitors of ROR gamma transcriptional activity). Conditions: Drosophila S2 Gal4-RORgamma UAS-luciferase reporter, 20 h; series mostly up to 53.6 µM; activity change, negative = inhibition: at the top concentration.
Nuclear receptor ROR-gamma (Mus musculus), sequence (P51450 whole entry, looked up, the tested form may be a part): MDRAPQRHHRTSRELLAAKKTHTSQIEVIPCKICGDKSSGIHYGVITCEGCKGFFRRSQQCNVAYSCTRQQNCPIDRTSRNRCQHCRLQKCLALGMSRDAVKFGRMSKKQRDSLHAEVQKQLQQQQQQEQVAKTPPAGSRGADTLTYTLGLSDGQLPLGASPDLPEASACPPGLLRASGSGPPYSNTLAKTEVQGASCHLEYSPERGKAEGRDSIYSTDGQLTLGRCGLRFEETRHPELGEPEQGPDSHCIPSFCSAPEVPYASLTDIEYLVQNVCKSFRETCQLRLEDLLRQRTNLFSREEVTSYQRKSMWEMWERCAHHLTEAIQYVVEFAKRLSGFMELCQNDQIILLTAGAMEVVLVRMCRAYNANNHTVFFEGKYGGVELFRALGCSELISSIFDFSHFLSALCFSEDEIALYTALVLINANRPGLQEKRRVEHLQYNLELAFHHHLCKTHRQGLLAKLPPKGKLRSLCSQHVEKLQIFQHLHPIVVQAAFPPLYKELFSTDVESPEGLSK
Text: NIH Molecular Libraries Probe Production Network [MLPCN] NIH Chemical Genomics Center [NCGC] MLPCN Grant: R03 DA026211-01 Assay Provider: Dan Littman, New York University Assay Overview: The retinoic acid-related orphan receptor (ROR) gamma is a transcription factor that has a central role in the differentiation of Th17 cells, a subset of T helper cells that secrete the inflammatory cytokines IL-17, IL-17F, and IL-22. Th17 cells have been implicated in graft versus host disease, autoimmune disease and asthma. ROR gamma is induced in naive T helper cells in the presence of TGF-beta combined with IL-6, IL-21, or IL-23, and thereafter directs the expression of the Th17 lineage cytokines. To study the mechanism of action of ROR gamma, an insect cell-based assay was screened. This Drosophila Schneider cell line was stably transfected with two vectors: a gene expressing a fusion of the Gal4 DNA binding domain and ROR gamma transactivation domain under the control of the metallothionine promoter and a Photinus luciferase reporter regulated by the Gal4 binding site enhancer, UAS. […] Small molecule inhibitors of ROR gamma activity are detected by a decrease in luciferase reporter activity.
Assay Protocol Summary: For screening, 600 cells in 4 uL/well were dispensed into white solid 1536-well plates (Grenier) using a solenoid-based dispenser. Following transfer of 23 nL compound or DMSO vehicle by a pin tool, the plates were incubated 1 hr at ambient temperature, and 1 uL/well copper sulfate (700 uM final concentration) was added. The plates were centrifuged 15 s at 1000 RPM and incubated 20 hr at ambient temperature. After addition of 1.5 uL Photinus luciferase detection reagent, the plates were incubated 10 min at ambient temperature and then read by an ViewLux (Perkin Elmer) to detect luminescence. Keywords: NIH Roadmap, MLPCN, MLI, MLSMR, qHTS, NCGC, qHTS, nuclear hormone receptor, retinoic acid-related orphan receptor, ROR gamma
Further: nearly all actives have a fitted effect of over 60% in size.
On the % scale 0 is the no-effect control and ±100 the full control effect; potency means the concentration at half of the fitted maximal effect.

Activity change, negative = inhibition, inactive:
CC(C)CC(=O)NC(=S)Nc1cc(C(=O)O)ccc1Cl 7.72%, CCc1ccc(S(=O)(=O)Nc2cc3c(cc2N2CCCCC2)n(C)c(=O)c(=O)n3C)cc1 0.731%, O=C(N/N=C/c1cccnc1)c1ccc(NC(=O)c2ccc(F)cc2)cc1 -2.69%, CC(=O)N1CCOc2ccc(S(=O)(=O)N3CCC(C(=O)Nc4ccccc4F)CC3)cc21 3.01%, CC(OC(=O)c1ccc2ccccc2n1)C(=O)c1ccccc1 (stereo not drawn) 22.8%, COC(=O)c1cc(OCC(=O)NC2CCCc3ccccc32)cc(C(=O)OC)c1 (stereo not drawn) -9.26%, COc1ccc(S(=O)(=O)N2CCOCC2)cc1C(=O)Nc1nc2ccccc2s1 -12.9%, CC(=O)Nc1ccc(S(=O)(=O)N(C)CC(=O)NCCC2=CCCCC2)cc1 -2.84%, Cn1nnc(NC(=O)CSc2ncn[nH]2)n1 24.3%, Cc1cccc(NC(=S)N2CCC(O)CC2)c1C -8.16%, Cc1c(C(=O)NCC(c2ccco2)N2CCCC2)oc2ccc(Cl)cc12 (stereo not drawn) 8.17%, COc1ccc(-n2ncc3c(SCC(=O)NNC(C)=O)ncnc32)cc1 -14.4%, COc1ccc(C2=NS(=O)(=O)N(C)C(C(=O)N3CCCCC3)=C2)cc1 15%, COc1ccc(C(=O)NC2CCN(C(=O)Nc3ccc(F)cc3)CC2)cc1 -0.284%, COc1ccc(C(=O)N2CCCC(C(=O)c3ccccc3OC)C2)cc1OC (stereo not drawn) 15.3%, COc1ccc(Oc2ncc3nc(C)c(=O)n(-c4ccccc4)c3n2)cc1 -22.3%, CC1CN(S(=O)(=O)c2cccc(C(F)(F)F)c2)CN1C(=O)N1CCOCC1 (stereo not drawn) -13.4%, CCOc1ccc(C(O)Cc2nc3ccccc3n2C)cc1 (stereo not drawn) 11.9%, COc1ccc(C2(C)NC(=O)N(CC(=O)c3ccc4c(c3)OCO4)C2=O)cc1 (stereo not drawn) -4.65%, CC1(C)Cc2ccccc2-c2nc(CN3CCOCC3)[nH]c(=O)c21 -5.08%, CCOC(=O)c1ccc(NC(=O)c2cc(=O)[nH]c3ccccc23)cc1 5.91%, O=C(CCN1C(=O)[C@H]2CC=CC[C@H]2C1=O)NCc1nc(-c2ccccc2)no1 8.53%, Cc1ccc(-c2csc(N3CCN(c4cc5c(cc4Cl)nc(-c4ccncc4)n5CCOCCO)CC3)n2)cc1 -30.6%, O=C1NC(=O)C(c2ccc(Cl)cc2)N1 (stereo not drawn) 1.34%, Cc1cccc(C(=O)NCCCN(C)CCCNC(=O)c2cccc(C)c2)c1 -5.29%, CC(=O)Nc1cccc(C(=O)Nc2nc(C)cs2)c1 5.23%, CN(CC(=O)NCc1ccc(Cl)cc1)S(=O)(=O)c1cccs1 21.2%, COC(=O)c1sccc1NC(=O)c1ccc(Cl)cc1 -3.43%, Cc1ccc(-n2c(SCC(=O)NCCC3=CCCCC3)nc3n[nH]c(C)c3c2=N)cc1Cl -37.4%, O=C(O)c1ccccc1CSc1nc2ccccc2s1 -0.569%, Cc1noc(C)c1CSCC(=O)N(CCC(C)C)c1c(N)n(Cc2ccccc2)c(=O)[nH]c1=O -24.5%, Cc1nn(C)cc1C(=O)Nc1ccccc1Br 23.8%, Cc1nn2c(=O)cc(COC(=O)c3ccc(NC(=O)C(C)(C)C)cc3)nc2s1 10.3%, CN1CCN(Cc2nc3cc(NC(=O)COc4ccc([N+](=O)[O-])cc4)ccc3n2C)CC1 -7.74%, COc1cccc(Cn2cc(/C=N/NC(=O)c3cc(O)cc(O)c3)c3ccccc32)c1 -0.821%, CCOC(=O)C1=C(C)NC(=S)NC1c1cccs1 (stereo not drawn) -23.4% [at 10 µM], CCOC(=O)N1CCN(Cc2nc(Cc3cccc(C(F)(F)F)c3)no2)CC1 28.2%, O=c1cc(-c2ccccc2)nc(N2CCCCC2)[nH]1 -5.11%, O=C(Cc1ccccc1F)NC1CCSc2ccccc21 (stereo not drawn) -33.8%, COc1ccc(S(=O)(=O)n2cnc3ccccc32)c(C)c1 40%, CCOc1cc(/C=N/Nc2cc(C)nc3ccc(C)cc23)ccc1O -24.7%, Cn1c(-c2ccc(F)cc2)cnc1SCC(=O)NNC(=O)Cc1ccccc1 -1.11%, CC(C)(C)NC(=O)C(=O)NN=C1CCCCCCC1 -6.76%, Cc1ccc(Nc2nc(N)nc(CSc3nnc(C)s3)n2)cc1 21.9%, COc1ccc(C(C)NC(=O)C2CCCC2)cc1 (stereo not drawn) 3.72%, c1ccc2c(c1)OCC(c1nn3cnnc3s1)O2 (stereo not drawn) 16.7%, Cc1cc(NS(=O)(=O)c2ccc(NC(=O)c3cccnc3)cc2)nc(C)n1 -34%, CN(C(=O)C1CCN(c2ncnc3c2nc2n3CCCCC2)CC1)C1CCCCC1 27.8%, CCCCC(CC)CNC(=O)CCCCn1c(=O)[nH]c2ccsc2c1=O (stereo not drawn) -18.2%, COc1ccc(CNC(=O)CSc2n[nH]c(N)n2)cc1OC -19.3%, COc1ccc(/C=C/C(=O)NC(=S)N2CCCC(C(N)=O)C2)cc1 (stereo not drawn) -29.3%, Cc1ccc2cc(C#N)c(NCCNC(=S)NCCCN3CCOCC3)nc2c1 -78.1%, O=C(N/N=C/c1c[nH]c2ccccc12)c1cc2ccccc2o1 -36.8%, CC(=O)NCCC(=O)Nc1nc(-c2ccc3c(c2)OCCO3)cs1 9.31%, CSc1nc2sc3c(c2c(=O)[nH]1)CCc1ccccc1-3 -60.4%, Cc1cccc(OCCC(=O)Nc2cc(S(=O)(=O)N3CCCCC3)ccc2N2CCOCC2)c1 -0.287%, Brc1ccc(-c2csc(N/N=C/c3cccnc3)n2)cc1 9.48%, COc1cccc(CNC(=O)COc2cc(O)c3c(c2)OC(C)(C)CC3=O)c1 4.48%, O=C(N/N=C/c1ccc([N+](=O)[O-])o1)c1cn(-c2ccccc2)nc1-c1ccc(F)cc1 -38.7%, CCCc1nc2ccccc2c(=O)n1/N=C/c1ccc(O)c(O)c1 -4.72%, CCN(CC)S(=O)(=O)c1ccc(NC(=O)c2cnc(C)cn2)cc1 3.56%, C/C(=N\NC(=O)c1ccccc1C)c1ccc(N2CCOCC2)cc1 8.86%, Cc1ccc(C(CNC(=O)Nc2cccc(C)c2)N2CCN(C)CC2)cc1 (stereo not drawn) -13%, Cc1ccc(S(=O)(=O)NNC(=O)Nc2cccc3ccccc23)cc1 2.09%, CCc1ccc(OCC(O)CN2CCN(CCO)CC2)cc1 (stereo not drawn) 6.29%, O=C1COc2ccc(S(=O)(=O)Nc3ccc(OC(F)(F)F)cc3)cc2N1 -17.3%, CCN(CC)S(=O)(=O)c1ccc(N2CC(C(=O)NCc3cccnc3)CC2=O)cc1 (stereo not drawn) 28.3%, O=C(CN1CCOC1=O)N1CCCC(Nc2ccc(F)c(F)c2)C1 (stereo not drawn) 28.4%, O=C(NCCN1CCOC1=O)C1CCC(=O)N(CCc2ccc(Cl)cc2)C1 (stereo not drawn) 3.94%, CC1(C)CC(=O)c2ccc(O)cc2O1 29%, COCCn1c(N)c(NCc2ccccc2)c(=O)[nH]c1=O -16%, COc1ccc(CN2CCN(C(=O)CCC(=O)Nc3nnc(C(C)C)s3)CC2)cc1F 21.6%, CC(=O)Nc1ccc(NC(=O)CN2C(=O)COc3ccc(S(=O)(=O)N4CCCCC4)cc32)cc1 -1.03%, COc1ccc(S(=O)(=O)N2CCC(C(=O)N3CCCC3)CC2)cc1C 8.84%, CC(=O)Oc1ccc(-c2nc3c(C)cccc3c(=O)o2)cc1 -6.86%, CC(=O)Oc1cccc(C(=O)Nc2ccccc2NC(=O)c2cccc(OC(C)=O)c2)c1 17.2%, CC(=O)Nc1ccc(NC(=O)CN2CCCC(C)C2)c(Cl)c1 (stereo not drawn) 27.2%, COc1ccc(CCNC(=O)c2cnc(Cl)c(Cl)c2)cc1 -3.9%, CN(CC(=O)Nc1c(Cl)cccc1Cl)C(=O)CNC(=O)C1CCCCC1 6.57%, O=C(CCN1C(=O)C2C3CCC(C3)C2C1=O)Nc1ccc(Cl)cc1Cl (stereo not drawn) 15%, COc1cccc(N(CC(=O)NCc2ccccc2)C(=O)CCC(=O)Nc2nccs2)c1 -25.1%, Cc1ccc(CN2CCC(n3nccc3NC(=O)CCCc3ccccc3)CC2)o1 -40.9%, Cc1c(Cl)cccc1NC(=O)CSc1ccc(-c2cccnc2)nn1 0.66%, O=C(c1ccc(S(=O)(=O)N2CCCC2)cc1)N1CCN(c2ccccc2F)CC1 5.53%, CCn1c(SCC(=O)NCC2CCCO2)nc2cc(S(=O)(=O)N3CCCCC3)ccc21 (stereo not drawn) 29.2%, Cc1cc(C(F)(F)F)n2ncc(-c3ccccc3)c2n1 -12.2% [at 0.365 µM]

Potency, inactive:
COc1ccc(NC(=O)CCn2ccnc2)c(OC)c1

Potency, active:
CCCCC1S/C(=N/N=C/c2cccs2)NC1=O (stereo not drawn) 0.112 µM, S=c1[nH]nc(-c2cc(-c3ccccc3)n[nH]2)n1/N=C/c1c2ccccc2cc2ccccc12 7.94 µM, CCN1CN(Cc2ccccc2)CNC1=S 12.6 µM, CCC(C)c1ccc(NC(=S)N2CCCC2)cc1 (stereo not drawn) 8.91 µM, COc1ccc(C(=O)Nc2ccccc2C(=O)N/N=C/c2ccc(O)c(OC)c2)cc1 0.199 µM, CCCC1CCC(=NNC(=S)NCCc2ccccc2)CC1 (stereo not drawn) 5.01 µM, Cc1ccc(S(=O)(=O)N2CCOCC2)cc1C(=O)NC(=S)N(Cc1ccccc1)C(C)C 1.26 µM, O=c1[nH]c(CCl)nc2cc(-c3ccc(Cl)cc3)sc12 7.08 µM, Cc1cccc(NC(=S)Nc2ccc(Br)cc2)c1 7.08 µM, CCC(=O)Nc1ccc(-c2ccc(N3CCCCC3)nn2)cc1 4.47 µM, CC/C(=N\NC(=S)NC(C)C)c1ccc(OC(F)F)cc1 0.562 µM, C=CCOc1cccc(CNn2cn[nH]c2=S)c1 10 µM, C=CCNc1scc(-c2ccccc2)[n+]1CC=C 12.6 µM, Cn1c(-c2sc3cc(C(F)(F)F)cnc3c2-c2ccccc2)n[nH]c1=S 2.82 µM, O=[N+]([O-])c1cccc(/C([O-])=C(/C(=S)Nc2ccccc2F)[n+]2ccccc2)c1 12.6 µM, COc1cccc(/C=C/c2ccc3ccccc3n2)c1OC(C)=O 2 µM, C=CC(COCc1ccccc1)N(Cc1ccccc1)S(=O)(=O)c1ccccc1Br (stereo not drawn) 7.94 µM, CC(C)(C)c1nnc(N/N=C/c2ccc(O)cc2)n(N)c1=O 1.26 µM, O=C(CSc1cccc2cccnc12)N/N=C/c1cccnc1 7.08 µM, CCCCCc1ccc(-c2ccc(C(=O)O)cc2)nc1 6.31 µM, Cc1ccc(OCC(=O)NNC(=S)NCc2ccccc2)cc1 1.26 µM
